Data taken from PubChem BioAssay (Tox21).
Inconclusive results are not listed. A call without a number means that no potency is given here. The source made the active and inactive calls. Unless noted, the call rests on the fitted dose curve.

Key:
[1] = Nuclear factor erythroid 2-related factor 2/antioxidant responsive element (Nrf2/ARE) small molecule agonists: qHTS cell viability counter screen in human keratinocytes (AID 1919968; active means well fitted curve in the direction sought with a large enough effect in the repeat runs; an effect the other way counts as inactive or inconclusive; further: nearly all actives have a fitted effect of over 55% in size; further: potency means the concentration at half of the fitted maximal effect); settings: KeratinoSens HaCaT ARE cells viability, CellTiter-Fluor, 24 h; series mostly up to 92.4 µM
Procedure, shortened: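 Parallel cytotoxicity read: KeratinoSens HaCaT cells, compound treatment 23 h, viability by CellTiter-Fluor fluorescence 1 h post-reagent.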

[2] = Nuclear factor erythroid 2-related factor 2/antioxidant responsive element (Nrf2/ARE) small molecule agonists: luciferase reporter gene qHTS assay in human keratinocytes (AID 1919969); settings: KeratinoSens HaCaT ARE-luciferase, luminescence, 24 h; series mostly up to 92.4 µM; further: nearly all actives have a fitted effect of over 35% in size; further: potency means the concentration at half of the fitted maximal effect
[3] = molecular target: Gonadotropin-releasing hormone receptor (Homo sapiens) (UniProt P30968); assay: Human gonadotropin-releasing hormone receptor (GnRHR) small molecule agonists, calcium flux assay in GnRHR-HEK293 cells (AID 1920063); settings: calcium flux fluorescence, agonist mode; series mostly up to 57.6 µM; further: nearly all actives have a fitted effect of over 35% in size
Procedure, shortened: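 Calcium flux, agonist mode, human GnRHR stably integrated in HEK293; dye 1 h at 37 C before compound; Ex/Em=480/540 kinetic read, 3 min; 15 concentrations, triplicate.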

[4] = molecular target: KiSS-1 receptor (Homo sapiens) (UniProt Q969F8); assay: Human kisspeptin (KISS1R) small molecule agonists, calcium flux assay in KISS1R-HEK293 cells (AID 1920064; active means well fitted curve in the direction sought with a large enough effect in the repeat runs; an effect the other way counts as inactive or inconclusive); settings: KISS1R-HEK293, calcium flux fluorescence, agonist; series mostly up to 76.8 µM
Procedure, shortened: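 Triplicate 15-concentration series were applied to dye-loaded human KISS1R HEK293 cells, and agonist-evoked calcium fluorescence was captured for 3 min.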

[5] = p53 small molecule agonists, cell-based qHTS assay with human liver microsomes: qHTS cell viability counter screen (AID 1963579); settings: p53RE-bla HCT-116 viability, ATP luminescence, 16 h, HLM; series mostly up to 66 µM; further: nearly all actives have a fitted effect of over 45% in size
Procedure, shortened: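 In this multiplexed counter screen, the reporter plates were subsequently treated with CellTiter-Glo so that cell viability, reflected by luminescence, could be recorded for p53RE-bla cells dosed 16 h with compounds under microsomal activation (HLM and NADPH).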

[6] = p53 small molecule agonists, cell-based qHTS assay with rat liver microsomes: qHTS cell viability counter screen (AID 1963580); settings: p53RE-bla HCT-116 + rat microsomes, ATP viability, 16 h; series mostly up to 66 µM; further: nearly all actives have a fitted effect of over 45% in size
Procedure, shortened: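 Cytotoxicity counter screen: intracellular ATP read by CellTiter-Glo luminescence in the p53 reporter wells. HCT-116 p53RE-bla cells were treated for 16 h at 37 C alongside rat liver microsomes and NADPH, each 0.5 mg/mL final.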

[7] = p53 small molecule agonists, cell-based qHTS assay: qHTS cell viability counter screen (AID 1963581); settings: p53RE-bla HCT-116 viability, ATP luminescence, 16 h; series mostly up to 66 µM; further: nearly all actives have a fitted effect of over 45% in size
Procedure, shortened: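 Multiplexed with the reporter read, a CellTiter-Glo step (30 min, room temperature) gauges ATP-based viability of HCT-116 p53RE-bla cells after 16 h compound incubation at 37 C.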

[8] = molecular target: 5-hydroxytryptamine receptor 2A (Homo sapiens) (UniProt P28223); assay: 5-hydroxytryptamine receptor 2A (HTR2A) small molecule antagonists, cell-based qHTS assay (AID 1963586); settings: HTR2A-CHO cells, DOI-induced calcium flux, fluorescence; series mostly up to 61.5 µM; further: nearly all actives have a fitted effect of over 45% in size
Procedure, shortened: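 CHO cells stably expressing human HTR2A were plated for 18 h at 37 C, then loaded with calcium dye for 1 h. Compounds were preincubated 5 min at room temperature before DOI (4 nM solution) was added. Kinetic fluorescence was read for 3 min.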

[9] = molecular target: 5-hydroxytryptamine receptor 2A (Homo sapiens) (UniProt P28223); assay: 5-hydroxytryptamine receptor 2A (HTR2A) small molecule agonists, cell-based qHTS assay (AID 1963587); settings: HTR2A-CHO cells, calcium flux fluorescence, agonist mode; series mostly up to 76.8 µM; further: nearly all actives have a fitted effect of over 30% in size
Procedure, shortened: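 Kinetic calcium-flux fluorescence (2 min, 1 sec intervals) after compound addition in agonist mode. HTR2A-CHO cells were cultured 18 h, then dye-loaded 1 h at 37 C.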

[10] = molecular target: Muscarinic acetylcholine receptor M1 (Homo sapiens) (UniProt P11229); assay: Cholinergic receptor muscarinic 1 (CHRM1) small molecule antagonists, cell-based qHTS assay (AID 1963588); settings: CHRM1-CHO antagonist mode, calcium flux fluorescence; series mostly up to 61.5 µM; further: nearly all actives have a fitted effect of over 40% in size
Procedure, shortened: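 Compounds were tested at 15 concentrations in three independent runs. Dye-loaded CHRM1-CHO cells were exposed 5 min at room temperature before stimulation by acetylcholine added at 50nM. Intracellular calcium was read kinetically on FDSS for 3 min.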

[11] = molecular target: Muscarinic acetylcholine receptor M1 (Homo sapiens) (UniProt P11229); assay: Cholinergic receptor muscarinic 1 (CHRM1) small molecule agonists, cell-based qHTS assay (AID 1963589); settings: CHRM1-CHO cells, agonist mode, calcium flux fluorescence; series mostly up to 76.8 µM; further: nearly all actives have a fitted effect of over 35% in size
Procedure, shortened: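 qHTS, 15-point titration, 3 independent runs: compounds pin-transferred onto dye-loaded CHRM1-CHO cells (human M1), calcium fluorescence followed every second to detect agonism.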

[12] = cAMP Responsive Elements (CRE) small molecule agonists, cell-based qHTS assay (AID 1963590); settings: CRE-bla HEK293T, beta-lactamase FRET ratio, 3 h; series mostly up to 92.4 µM
Procedure, shortened: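 Quantitative HTS for CRE agonists: HEK 293T CRE-bla cells, overnight plating, 3 h compound incubation at 37 C/5% CO2, then 2 h room-temperature LiveBLAzer B/G FRET substrate loading.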

[13] = cAMP Responsive Elements (CRE) small molecule antagonists, cell-based qHTS assay (AID 1963591; active means well fitted inhibition curve with a large enough effect in the signal ratio in the repeat runs, not every such curve was filed as active; the % refers to the signal ratio); settings: CRE-bla HEK293T, beta-lactamase FRET ratio; series mostly up to 92.4 µM
Procedure, shortened: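 Fluorescence intensity from cleaved LiveBLAzer B/G substrate (2 h, room temperature) quantified CRE-bla activity in HEK 293T cells exposed 3 h to compound with 0.25 uM final NKH477.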

[14] = molecular target: Beta-2 adrenergic receptor (Homo sapiens) (UniProt P07550); assay: Adrenergic beta2 receptor (ADRB2) small molecule agonists, cell-based qHTS assay (AID 1963593); settings: CHO-ADRB2 cells, cAMP HTRF, 30 min; series mostly up to 92.4 µM;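 further: CHO cells stably overexpressing human ADRB2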
Procedure, shortened: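 CHO cells stably over-expressing ADRB2 were plated overnight at 37C, then dosed with compounds plus a stimulation mix containing 100uM IBMX and 25uM Ro-20-1724 for 0.5hr at room temperature. cAMP was measured by HTRF competition, 1hr.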

[15] = molecular target: D(2) dopamine receptor (Homo sapiens) (UniProt P14416); assay: Dopamine D2 receptor (DRD2) small molecule agonists, cell-based qHTS assay (AID 1963594); settings: HEK293-DRD2 cAMP HTRF, agonist mode, 30 min; series mostly up to 92.4 µM; further: nearly all actives have a fitted effect of over 35% in size
Procedure, shortened: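 cAMP accumulation in DRD2-HEK293 cells measured by HTRF after 1 h detection; compounds added 10 min before NKH477 (200nM […]) forskolin-analogue stimulation, 30 min at room temperature, with Ro20-1724 present at 0.1 mM final.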

[16] = molecular target: D(2) dopamine receptor (Homo sapiens) (UniProt P14416); assay: Dopamine D2 receptor (DRD2) small molecule antagonists, cell-based qHTS assay (AID 1963595; active means well fitted inhibition curve with a large enough effect in the signal ratio in the repeat runs, with a control signal flat; the % refers to the signal ratio); settings: HEK293-DRD2 cAMP HTRF antagonist mode; series mostly up to 92.4 µM
Procedure, shortened: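 Stable D2 receptor HEK293 line, 24 h after seeding. Compound preincubated 10 min, then quinpirole (12 nM) with forskolin analogue NKH477 (200 nM), 30 min, room temperature. Detection by time-resolved FRET of cAMP.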

[17] = p53 small molecule agonists, cell-based qHTS assay with rat liver microsomes (AID 1963578); settings: HCT-116 p53RE-bla, beta-lactamase ratio, 16 h; series mostly up to 66 µM
Procedure, shortened: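 With rat liver microsomes and NADPH present (0.5 mg/mL final each), p53RE-bla cells are treated with compound for 16 h at 37 C. LiveBLAzer detection mixture is then applied for 2 h at room temperature in the dark.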

[18] = p53 small molecule agonists, cell-based qHTS assay (AID 1963582; active means well fitted activation curve with a large enough effect in the signal ratio in the repeat runs, not every such curve was filed as active; the % refers to the signal ratio); settings: HCT-116 p53RE-bla reporter, beta-lactamase FRET ratio, 16 h; series mostly up to 66 µM
Procedure, shortened: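 Beta-lactamase reporter cells (p53RE-bla) treated with compounds for 16 h at 37 C; FRET substrate, 2 h, room temperature; fluorescence intensity.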

[19] = molecular target: Beta-2 adrenergic receptor (Homo sapiens) (UniProt P07550); assay: Adrenergic beta2 receptor (ADRB2) small molecule antagonists, cell-based qHTS assay (AID 1963592); settings: CHO-ADRB2 cells, isoproterenol-stimulated cAMP HTRF ratio, 0.5 h; series mostly up to 92.4 µM; further: nearly all actives have a fitted effect of over 50% in size
Procedure, shortened: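 Assay format: CHO-ADRB2 cells, 18-20hr seeding at 37C/5% CO2, then compound plus 1nM isoproterenol agonist mix for 0.5hr RT. Homogeneous time-resolved fluorescence cAMP detection after 1hr, expressed as 665/615 nm ratio.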

[20] = G protein-coupled receptor (GPCR) small molecule agonists, calcium flux assay: HEK293 wild type cell line counter screen (AID 1920065); settings: HEK293 WT calcium flux, fluorescence, agonist mode; series mostly up to 57.6 µM
Procedure, shortened: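 Non-specific calcium responders were flagged by adding DMSO-dissolved compounds to dye-loaded cells and reading 480/540 nm fluorescence each second for 3 min; ATP served as positive control.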

5-hydroxytryptamine receptor 2A (Homo sapiens), sequence (P28223 whole entry, looked up): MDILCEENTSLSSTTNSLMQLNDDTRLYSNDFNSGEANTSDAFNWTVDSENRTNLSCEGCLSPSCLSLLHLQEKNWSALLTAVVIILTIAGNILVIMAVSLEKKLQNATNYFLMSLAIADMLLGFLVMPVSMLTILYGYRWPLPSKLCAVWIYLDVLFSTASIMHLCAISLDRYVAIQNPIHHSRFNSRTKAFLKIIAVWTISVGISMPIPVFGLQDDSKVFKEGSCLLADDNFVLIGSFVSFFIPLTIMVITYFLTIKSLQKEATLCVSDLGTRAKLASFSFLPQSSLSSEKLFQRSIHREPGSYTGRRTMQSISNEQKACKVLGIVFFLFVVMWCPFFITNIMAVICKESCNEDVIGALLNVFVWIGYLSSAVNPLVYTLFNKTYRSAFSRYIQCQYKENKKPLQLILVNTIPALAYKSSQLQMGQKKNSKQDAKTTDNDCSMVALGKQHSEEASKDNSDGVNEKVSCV
D(2) dopamine receptor (Homo sapiens), sequence (P14416 whole entry, looked up): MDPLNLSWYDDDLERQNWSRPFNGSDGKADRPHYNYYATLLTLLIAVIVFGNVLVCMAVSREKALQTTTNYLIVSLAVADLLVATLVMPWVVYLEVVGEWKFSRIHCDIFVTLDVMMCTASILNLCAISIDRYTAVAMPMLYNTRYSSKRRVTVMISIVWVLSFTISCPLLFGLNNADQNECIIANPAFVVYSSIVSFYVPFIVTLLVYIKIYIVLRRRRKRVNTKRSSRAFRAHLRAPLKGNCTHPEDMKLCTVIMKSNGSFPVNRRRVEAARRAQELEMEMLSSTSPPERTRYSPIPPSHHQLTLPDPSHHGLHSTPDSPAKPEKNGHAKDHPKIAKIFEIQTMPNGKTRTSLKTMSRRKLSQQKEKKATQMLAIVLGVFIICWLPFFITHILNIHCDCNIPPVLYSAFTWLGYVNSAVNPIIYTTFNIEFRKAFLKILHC
Muscarinic acetylcholine receptor M1 (Homo sapiens), sequence (P11229 whole entry, looked up): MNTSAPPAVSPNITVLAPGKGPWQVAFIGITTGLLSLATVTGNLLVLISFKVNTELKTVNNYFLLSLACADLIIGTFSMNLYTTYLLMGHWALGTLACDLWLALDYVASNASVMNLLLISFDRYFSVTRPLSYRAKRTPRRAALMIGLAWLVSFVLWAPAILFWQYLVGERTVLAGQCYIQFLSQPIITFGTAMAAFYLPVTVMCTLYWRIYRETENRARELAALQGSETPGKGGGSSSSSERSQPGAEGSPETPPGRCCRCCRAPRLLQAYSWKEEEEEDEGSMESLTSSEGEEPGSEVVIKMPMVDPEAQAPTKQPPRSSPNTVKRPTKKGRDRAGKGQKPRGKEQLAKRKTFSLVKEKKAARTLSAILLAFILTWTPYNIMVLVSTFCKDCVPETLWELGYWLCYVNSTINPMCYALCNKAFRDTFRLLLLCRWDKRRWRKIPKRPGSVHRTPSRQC
Beta-2 adrenergic receptor (Homo sapiens), sequence (P07550 whole entry, looked up): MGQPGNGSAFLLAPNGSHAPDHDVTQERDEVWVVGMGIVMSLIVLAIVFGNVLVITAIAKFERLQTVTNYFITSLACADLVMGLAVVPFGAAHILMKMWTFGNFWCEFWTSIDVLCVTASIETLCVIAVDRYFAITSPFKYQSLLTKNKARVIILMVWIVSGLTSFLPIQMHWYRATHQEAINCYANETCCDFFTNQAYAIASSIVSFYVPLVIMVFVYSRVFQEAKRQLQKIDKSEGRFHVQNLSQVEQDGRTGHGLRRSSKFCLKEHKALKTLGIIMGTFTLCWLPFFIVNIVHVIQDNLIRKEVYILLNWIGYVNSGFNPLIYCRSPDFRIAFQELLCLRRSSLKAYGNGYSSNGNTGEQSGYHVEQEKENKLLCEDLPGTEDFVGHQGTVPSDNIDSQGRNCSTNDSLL
Gonadotropin-releasing hormone receptor (Homo sapiens), sequence (P30968 whole entry, looked up): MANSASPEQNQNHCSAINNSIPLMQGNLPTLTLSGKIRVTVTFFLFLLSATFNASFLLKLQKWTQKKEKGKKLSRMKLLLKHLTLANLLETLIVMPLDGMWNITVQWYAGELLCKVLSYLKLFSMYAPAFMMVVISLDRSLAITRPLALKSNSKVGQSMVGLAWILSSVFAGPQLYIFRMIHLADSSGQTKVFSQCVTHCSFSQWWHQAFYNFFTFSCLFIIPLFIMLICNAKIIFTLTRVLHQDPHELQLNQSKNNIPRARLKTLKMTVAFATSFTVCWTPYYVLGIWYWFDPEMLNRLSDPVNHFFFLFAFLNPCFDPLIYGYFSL
KiSS-1 receptor (Homo sapiens), sequence (Q969F8 whole entry, looked up): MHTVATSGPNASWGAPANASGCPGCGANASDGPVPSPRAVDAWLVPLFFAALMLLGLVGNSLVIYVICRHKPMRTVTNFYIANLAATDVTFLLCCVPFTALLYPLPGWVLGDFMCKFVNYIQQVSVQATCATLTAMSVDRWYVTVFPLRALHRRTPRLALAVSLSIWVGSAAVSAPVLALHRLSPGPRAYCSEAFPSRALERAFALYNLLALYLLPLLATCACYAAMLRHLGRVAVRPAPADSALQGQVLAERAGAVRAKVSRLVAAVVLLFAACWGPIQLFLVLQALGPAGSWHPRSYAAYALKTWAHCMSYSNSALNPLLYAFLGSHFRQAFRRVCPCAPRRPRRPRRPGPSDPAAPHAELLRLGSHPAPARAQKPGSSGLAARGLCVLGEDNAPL

SMILES	Potency [1]	Potency [2]	Potency [3]	Potency [4]	Potency [5]	Potency [6]	Potency [7]	Potency [8]	Potency [9]	Potency [10]	Potency [11]	Potency [12]	Potency [13]	Potency [14]	Potency [15]	Potency [16]	Potency [17]	Potency [18]	Potency [19]	Potency [20]
ClC(Cl)c1ccccc1	inactive	inactive	inactive	inactive	inactive	inactive	inactive	inactive	inactive	inactive	inactive	inactive	inactive	inactive	inactive	inactive				
NC(=O)CF	inactive	inactive	inactive	inactive	inactive	inactive	inactive		inactive	inactive	inactive	inactive	inactive		inactive		inactive	inactive	inactive	
CCCCOCCOP(=O)(OCCOCCCC)OCCOCCCC	inactive	inactive	inactive	inactive	inactive	inactive	inactive	inactive	inactive	inactive	inactive		inactive		inactive	inactive	inactive	inactive	inactive	
Cc1cc(O)ccc1Cl	inactive	inactive	inactive		inactive	inactive	inactive	inactive	inactive	inactive	inactive	inactive	inactive	inactive	inactive	inactive	inactive	inactive	inactive	inactive
CCOC(=O)c1cncn1C(C)c1ccccc1 (stereo unspecified)	inactive	inactive	inactive		inactive	inactive	inactive	inactive	inactive	inactive	inactive	inactive	inactive	inactive	inactive	inactive	inactive	inactive	inactive	inactive
O=C(O)C(Cl)Cl	inactive	inactive	inactive	inactive	inactive		inactive	inactive	inactive	inactive	inactive	inactive	inactive	inactive	inactive	inactive			inactive	
CCCN(CCC)N=O	inactive	inactive	inactive		inactive	inactive	inactive	inactive	inactive	inactive	inactive	inactive	inactive		inactive		inactive	inactive	inactive	inactive
C/C=C/CC#N	inactive	inactive	inactive		inactive	inactive	inactive	inactive		inactive	inactive	inactive	inactive		inactive	inactive	inactive	inactive	inactive	inactive
CCCCN(CC)c1c([N+](=O)[O-])cc(C(F)(F)F)cc1[N+](=O)[O-]	inactive	61.1 µM (active)	inactive		inactive	inactive	inactive	inactive	inactive	inactive	inactive	inactive	inactive	inactive			inactive	inactive	inactive	inactive
CC(C)OC(=O)Cc1ccccc1	inactive	inactive	inactive		inactive	inactive	inactive	inactive	inactive	inactive	inactive	inactive			inactive	inactive	inactive	inactive	inactive	inactive
C(=NC1CCCCC1)=NC1CCCCC1	54.8 µM (active)	30.6 µM (active)	inactive		inactive	inactive	inactive	inactive	inactive	inactive	inactive	inactive	inactive	inactive	inactive	inactive	inactive	inactive	inactive	inactive
CCCSC(=O)Cl	inactive	inactive	inactive		inactive	inactive	inactive	inactive	inactive	inactive	inactive	inactive	inactive	inactive	inactive	inactive	inactive	inactive	inactive	inactive
CC(Cl)CCl (stereo unspecified)	inactive	inactive	inactive		inactive	inactive	inactive	inactive	inactive	inactive	inactive	inactive	inactive		inactive	inactive	inactive	inactive	inactive	inactive
CCC/C=N/O	inactive	inactive	inactive		inactive	inactive	inactive	inactive	inactive	inactive	inactive	inactive	inactive		inactive	inactive	inactive	inactive	inactive	inactive
CCNc1nc(NC(C)C)nc(SC)n1	inactive	inactive	inactive	inactive	inactive		inactive	inactive	inactive	inactive	inactive	inactive	inactive			inactive			inactive	
CC(C)(c1ccccc1)c1cc(-n2nc3ccccc3n2)c(O)c(C(C)(C)c2ccccc2)c1	inactive	inactive	inactive		inactive	inactive	inactive	inactive	inactive	inactive	inactive	inactive	inactive		inactive	inactive	inactive	inactive	inactive	inactive
COCC(=O)N(c1c(C)cccc1C)N1CCOC1=O	inactive	inactive	inactive		inactive	inactive	inactive	inactive	inactive	inactive	inactive	inactive	inactive	inactive	inactive	inactive	inactive	inactive	inactive	inactive
CC(C)(C)C(=O)C(Cl)Cl	inactive	inactive	inactive		inactive	inactive	inactive		inactive	inactive	inactive	inactive	inactive				inactive	inactive	inactive	inactive
CC(C)C(C)(N)C#N (stereo unspecified)	inactive	inactive	inactive		inactive	inactive	inactive	inactive	inactive	inactive	inactive	inactive	inactive		inactive	inactive	inactive	inactive	inactive	inactive
CCCCON=O	inactive	inactive	inactive		inactive	inactive	inactive	inactive	inactive		inactive	inactive	inactive			inactive	inactive	inactive	inactive	inactive
O=c1n(Cl)c(=O)n(Cl)c(=O)n1Cl	inactive	inactive	inactive		inactive	inactive	inactive	inactive	inactive	inactive	inactive	inactive	inactive	inactive	inactive	inactive	inactive	inactive	inactive	inactive
CC(=O)C1CCOC1=O (stereo unspecified)	inactive	inactive	inactive		inactive	inactive	inactive	inactive	inactive	inactive	inactive	inactive	inactive	inactive	inactive	inactive	inactive	inactive	inactive	inactive
c1ccc(P(c2ccccc2)c2ccccc2)cc1	inactive	inactive	inactive		inactive	inactive	inactive	inactive	inactive	inactive	inactive	inactive	inactive		inactive	inactive	inactive	inactive	inactive	inactive
